This is one part of a sample in which hits are shown more often than they occur.
HT1080NT lethal: kills 2HG-producing HT-1080-NT fibrosarcoma cells; HT-1080-NT fibrosarcoma viability, CellTiter-Glo ATP luminescence, 48 h; Potency, µM (highest dose often 46.1 µM), without a hit: at the highest dose activity, negative = less viability, hits mostly cytotoxic; 1.6% of 360,000 active;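 also: NT is the 2HG producing partner of a matched IDH1 knockdown line; potency is read from the fitted curve at half-maximal effect; 0% = DMSO-treated cells and -100% = media-only wells without cells; nearly all actives have a fitted effect of over 55% in size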
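Toxicity toward the 2HG-producing NT line was scored as %Activity, normalised to DMSO and no-cell wells, from CellTiter-Glo luminescence after 48 hours' treatment.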
ALOX12 inh: inhibitors of human 12S-lipoxygenase ALOX12; Potency, µM (series often up to 108 µM), without a hit: at the highest dose activity change, negative = inhibition, hits mostly inhibitors; purified 12hLO, xylenol orange hydroperoxide absorbance; 1.1% of 580,000 active; AID 1671190; P18054; also: potency is read from the fitted curve at half-maximal effect
Target sequence (P18054 whole entry, looked up): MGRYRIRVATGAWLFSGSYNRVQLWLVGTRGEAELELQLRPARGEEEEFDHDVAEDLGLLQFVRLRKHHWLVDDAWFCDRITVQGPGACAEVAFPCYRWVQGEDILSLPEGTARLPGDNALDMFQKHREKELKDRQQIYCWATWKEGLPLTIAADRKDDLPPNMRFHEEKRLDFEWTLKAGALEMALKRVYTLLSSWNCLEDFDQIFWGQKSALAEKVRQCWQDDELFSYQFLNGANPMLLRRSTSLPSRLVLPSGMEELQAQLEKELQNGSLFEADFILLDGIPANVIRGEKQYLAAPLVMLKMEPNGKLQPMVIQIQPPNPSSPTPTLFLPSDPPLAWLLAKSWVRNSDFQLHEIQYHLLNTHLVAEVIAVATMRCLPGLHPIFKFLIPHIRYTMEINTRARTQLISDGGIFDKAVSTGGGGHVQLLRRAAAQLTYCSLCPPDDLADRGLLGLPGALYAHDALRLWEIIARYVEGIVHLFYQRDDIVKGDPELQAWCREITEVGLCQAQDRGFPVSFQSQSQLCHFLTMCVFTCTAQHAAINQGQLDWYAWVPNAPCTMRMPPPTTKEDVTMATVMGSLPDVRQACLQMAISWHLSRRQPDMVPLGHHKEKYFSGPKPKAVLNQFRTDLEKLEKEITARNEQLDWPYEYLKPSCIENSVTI
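Hydroperoxide product was detected by ferrous iron/xylenol orange as the 573 to 405 nm absorbance ratio. Arachidonic acid at 40 uM (final) was turned over for 30 min at room temperature by 150 nM human 12hLO, pH 7.0 Hepes buffer, after 15 min compound preincubation.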
IL1B secr inh: inhibitors of inflammasome signaling (IL-1 beta secretion) | activity change, % at 57.5 µM | THP-1 LPS/ATP IL-1B secretion, AlphaLISA, 16 h; active compounds read low | 4.7% of 360,000 active; in the data active = activity change below about -50%; inconclusive = mostly about -30% to -49%
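THP-1 cells pretreated 1 hr with compounds (up to 57.5 uM final), then stimulated with LPS (250 ng/mL final) plus ATP (1.25 mM final); secreted IL-1B measured by AlphaLISA after 16 hr, decreased signal indicating inhibition.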
TDP1 cell CPT: DT40-hTDP1 cell growth loss with CPT; 12% of 420,000 active; Potency, µM (doses to about 46.2 µM), for inactives: at the top dose activity change, negative = growth inhibition, hits mostly inhibitors; chicken DT40 Tdp1-/-;hTDP1 cells + 20 nM CPT, ATP luminescence, 48 h; also: potency is read from the fitted curve at half-maximal effect; nearly all actives have a fitted effect of over 55% in size
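Chicken DT40 Tdp1-/- cells stably complemented with human TDP1 were seeded at 400 cells/well in medium containing 20 nM camptothecin, exposed to pin-transferred compounds, and grown at 37 °C for at least 48 hr. Viability was read as ATP luminescence.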
HT1080 IDH1KD tx: kills HT-1080 cells with IDH1 knockdown. Potency, µM (doses to about 46.1 µM), for inactives: top-dose activity, negative = toxicity, actives largely listed as cytotoxic. 2% of 360,000 active. AID 686971. HT-1080 IDH1 knockdown viability, ATP luminescence, 48 h;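 also: potency is read from the fitted curve at half-maximal effect; 0% = DMSO wells and -100% = cell-free medium wells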
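% activity derives from luminescence (CellTiter-Glo), normalised to DMSO and no-cell wells. HT-1080-IDH1KD cells, 750/well, had 48 h compound exposure at 37 °C.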
DT40 TDP1 no CPT: qHTS for Inhibitors of human tyrosyl-DNA phosphodiesterase 1 (TDP1): qHTS in cells in absence of CPT. Potency, µM (titrated, usually from 46.2 µM), for the others: at the highest dose activity change, negative = growth inhibition, hits mostly inhibitors. DT40 Tdp1-/- hTDP1 cells, no CPT, ATP luminescence, 48 h. 15% of 420,000 active; also: potency is read from the fitted curve at half-maximal effect; nearly all actives have a fitted effect of over 55% in size
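Growth of hTDP1-complemented DT40 Tdp1-knockout cells is measured by ATP luminescence after at least 48 hr compound exposure at 37 °C, with DMSO substituting for the 20 nM CPT used in the parallel screen.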
Numbers without * were called inactive. Unless noted, calls follow the shape of the dose curve; as a rule, active = well fitted curve in the direction sought with a large enough effect; inconclusive = small, poorly fitted or top-dose-only effect, or another doubt; inactive = no such curve, though single readings can be large; an effect the other way counts as inactive or inconclusive. Unless noted, % is scaled to controls: 0 for no effect and ±100 for the full control effect.

`Cc1ccc(C2Cn3nnc(C(=O)N4CCC(C(=O)NCc5cc(F)ccc5F)CC4)c3CO2)cc1` (stereo not drawn) gave ALOX12 inh 17%.
For Cc1cc(Cl)ccc1NS(=O)(=O)c1c(C(=O)N2CCCCCC2)c(C)n(C)c1C the results were ALOX12 inh 2%, TDP1 cell CPT inconclusive and DT40 TDP1 no CPT 21µM*.
`Cc1ccc(C(=O)COC(=O)c2cc3ccccc3oc2=O)cc1` gave ALOX12 inh -3%.
For COCCCNc1oc(-c2ccc(S(=O)(=O)N3CCC(C)CC3)cc2)nc1C#N the results were ALOX12 inh 21%.
`Cc1ccc(C(=O)c2ccccc2C(=O)O)cc1C` gave HT1080NT lethal 15%, ALOX12 inh -6%, IL1B secr inh 18, TDP1 cell CPT 9%, HT1080 IDH1KD tx 15% and DT40 TDP1 no CPT 0%.
Cc1cn2c(=O)cc(COc3cccc(NC(=O)c4ccc(C(C)(C)C)cc4)c3)nc2s1 was read as ALOX12 inh -13%, TDP1 cell CPT 16µM* and DT40 TDP1 no CPT 16µM*.
For Cc1oc(-c2ccc(Cl)cc2)nc1CN1CCC(C(=O)NCc2cccs2)CC1 the results were HT1080NT lethal 21µM*, ALOX12 inh -39%, IL1B secr inh -54*, TDP1 cell CPT inconclusive, HT1080 IDH1KD tx inconclusive and DT40 TDP1 no CPT inconclusive.
`CN(C)C(=S)NC(=O)C(c1ccccc1)c1ccccc1` gave HT1080NT lethal 1%, ALOX12 inh 4%, IL1B secr inh -16, TDP1 cell CPT 8%, HT1080 IDH1KD tx 0% and DT40 TDP1 no CPT inconclusive.
For CCOc1ccc(NC(=O)CSc2oc(-c3cccs3)nc2S(=O)(=O)c2ccc(C)cc2)cc1 the results were ALOX12 inh inconclusive, TDP1 cell CPT 12µM* and DT40 TDP1 no CPT 3.3µM*.
Screening COc1ccc(CN2C(=O)C(CC(=O)NCCCCc3ccccc3)CC(C(=O)N3CCCCCC3)=C2C)cc1 (stereo not drawn) returned HT1080NT lethal -3%, ALOX12 inh -5%, TDP1 cell CPT 21µM*, HT1080 IDH1KD tx -6% and DT40 TDP1 no CPT 21µM*.
Screening CS(=O)(=O)N(CCc1ccccc1)CC(=O)N1CCN(c2ccc(F)cc2)CC1 returned HT1080NT lethal -4%, ALOX12 inh 0%, IL1B secr inh -13, TDP1 cell CPT inconclusive, HT1080 IDH1KD tx -7% and DT40 TDP1 no CPT 23µM*.
For CCOC(=O)N1CCc2c(sc3c2c(=O)n(Cc2ccccc2)c(=O)n3Cc2cccc(Cl)c2)C1 the results were ALOX12 inh 0%, TDP1 cell CPT 10µM* and DT40 TDP1 no CPT 21µM*.
For COc1ccc(Cn2nnnc2C(c2ccccn2)N2CCN(c3cc(Cl)ccc3C)CC2)cc1 (stereo not drawn) the results were HT1080NT lethal -21%, ALOX12 inh -27%, IL1B secr inh inconclusive, TDP1 cell CPT 29µM*, HT1080 IDH1KD tx -19% and DT40 TDP1 no CPT inconclusive.
Screening C[C@@H]1CN(CC(=O)NCCc2ccc(F)cc2)CC[C@@]1(O)C1CC1 returned ALOX12 inh 3%.
CCCn1c(Cn2ccnc2C)nc2cc(NC(=O)COc3ccc(OC)cc3)ccc21 was read as ALOX12 inh 26%.
O=S(=O)(c1ccccc1C(F)(F)F)N1CCN(c2nc(-c3ccccc3)nc3ccccc23)CC1 was read as TDP1 cell CPT inconclusive and DT40 TDP1 no CPT 13µM*.
Screening CCCCn1nnnc1C(c1ccccc1)N1CCN(c2ncccn2)CC1 (stereo not drawn) returned HT1080NT lethal 4%, ALOX12 inh -5%, IL1B secr inh -19, TDP1 cell CPT inconclusive, HT1080 IDH1KD tx 1% and DT40 TDP1 no CPT 21µM*.
COc1ccc(C(=O)c2ccccc2)c(OC)c1 was read as ALOX12 inh 0%.
For Cc1cccc(C(=O)NC(c2cccnc2)c2ccc(C)c(C)c2)c1 (stereo not drawn) the results were ALOX12 inh -4%.
For COc1cc(CC(=O)Nc2cc(S(=O)(=O)N3CCCCC3)ccc2C)cc(OC)c1OC the results were ALOX12 inh 22µM*.
`O=C(c1ccc(Cl)c(S(=O)(=O)N2CCOCC2)c1)N(c1ccccn1)C1CCCCC1` gave HT1080NT lethal 12%, ALOX12 inh 43%, IL1B secr inh 29, TDP1 cell CPT inconclusive, HT1080 IDH1KD tx 8% and DT40 TDP1 no CPT 16µM*.
`COc1ccc(OCC(O)CN(CCO)CC(O)Cn2ccc3ccccc32)cc1` (stereo not drawn) gave HT1080NT lethal -3%, ALOX12 inh inconclusive, IL1B secr inh 0, TDP1 cell CPT -17%, HT1080 IDH1KD tx -8% and DT40 TDP1 no CPT inconclusive.
C[C@H](O)[C@@H](C(=O)N1CCN(C(=O)OC(C)(C)C)CC1)n1cc(CCCCNC(=O)OC(C)(C)C)nn1 was read as HT1080NT lethal 5%, ALOX12 inh 3%, IL1B secr inh 1, TDP1 cell CPT -23%, HT1080 IDH1KD tx 2% and DT40 TDP1 no CPT inconclusive.
CCN(CC)C(=O)C1=C(C)N(Cc2ccccc2)C(=O)C(CC(=O)NCCCCc2ccccc2)C1 (stereo not drawn) was read as HT1080NT lethal 6%, ALOX12 inh 16%, IL1B secr inh -9, TDP1 cell CPT 23µM*, HT1080 IDH1KD tx 7% and DT40 TDP1 no CPT 26µM*.
Screening Cc1ccc(NC(=O)C2CC(=O)N(Cc3ccccc3)C2)cc1S(=O)(=O)N1CCCCCC1 (stereo not drawn) returned HT1080NT lethal -20%, ALOX12 inh -7%, IL1B secr inh -52*, TDP1 cell CPT 29µM*, HT1080 IDH1KD tx -29% and DT40 TDP1 no CPT inconclusive.
`Cc1cc(SCC(=O)N2c3ccccc3NC(=O)CC2C)nc2ccccc12` (stereo not drawn) gave HT1080NT lethal -6%, ALOX12 inh -16%, IL1B secr inh -9, TDP1 cell CPT inconclusive, HT1080 IDH1KD tx -1% and DT40 TDP1 no CPT 16µM*.
For CCOC(=O)c1cnc2c(Cl)cccc2c1NCCCN1CCOCC1 the results were HT1080NT lethal -11%, ALOX12 inh 11%, IL1B secr inh -14, TDP1 cell CPT inconclusive, HT1080 IDH1KD tx -4% and DT40 TDP1 no CPT inconclusive.

High-throughput results from PubChem BioAssay.
